In the library only some 3.2% were active in any assay of this set; here they are far more common.
Tau FP inhib = tau fibrillization inhibition (FP) | AID 1468 | P10636 | K18 P301L tau heparin fibrillization, Alexa594 FP, 6 h | actives 0.39% (n = 280,000) | Potency, µM (doses to about 57.7 µM), for inactives: at the highest dose activity, negative = inhibition, actives largely listed as inhibitors; also: nearly all actives have a fitted effect of over 55% in size
Target sequence (P10636 561-689 P618L limits assumed): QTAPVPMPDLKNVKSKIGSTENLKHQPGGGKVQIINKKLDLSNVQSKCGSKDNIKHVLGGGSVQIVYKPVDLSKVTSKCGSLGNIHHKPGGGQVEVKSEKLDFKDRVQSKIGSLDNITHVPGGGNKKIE
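K18 P301L tau (15 uM unlabeled/0.24 uM Alexa 594-labeled, final) + compound + heparin 20 uM final; 100 mM NaOAc pH 7; 6 hr 37 C; ThT 30 uM final added, 1 hr RT; FP ex 555/em 632 nm.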
Tau fluor cs = counter-screen for tau fibril formation inhibitors; Potency, µM (doses to about 57.7 µM), without a hit: at the top dose activity change, negative = decrease; AID 1463; tau K18 P301L Alexa594 fluorescence, heparin fibrillization; actives 0.93% (n = 280,000); also: nearly all actives have a fitted effect of over 55% in size
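Human tau K18 P301L (15 uM unlabeled, 0.24 uM Alexa 594-labeled) in 100 mM sodium acetate pH 7 with 20 uM heparin, 6 hr at 37 C. ThT 30 uM added, 1 hr ambient; Alexa 594 FP and total fluorescence read at 555/632 nm.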
GoLoco inh red = inhibitors of human Gai1-RGS12 GoLoco interaction (red fluorophore); Gai1:RGS12 GoLoco peptide FP, rhodamine, 10 min; Potency, µM (top dose mostly 61.6 µM), inactives show at the top dose activity, negative = inhibition, hits mostly inhibitors; actives 0.44% (n = 230,000); AID 880; active = well fitted inhibition curve with a large enough effect, not every such curve was filed as active; inactive = no such curve, though single readings can be large or run the other way; also: nearly all actives have a fitted effect of over 30% in size
Tau fibril ThT = inhibitors of human tau fibril formation, thioflavin T binding. P10636. recombinant tau K18 P301L (four-repeat tau fragment), heparin-induced fibrillization, ThT fluorescence. Potency, µM (series often up to 57.4 µM), without a hit: at the highest dose activity, negative = inhibition, actives largely listed as inhibitors. actives 2.1% (n = 270,000). AID 1460; also: nearly all actives have a fitted effect of over 55% in size
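In this qHTS, human K18 P301L tau is incubated with compound and heparin for 6 hr at 37 C, and Thioflavin T fluorescence then reports fibril load.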
TRb SRC2 PPI = disrupts binding of human TR beta to SRC2; P10828; TRbeta-SRC2 peptide binding, fluorescence polarization; receptor liganded with 1 µM T3; Potency, µM (titrated, usually from 106 µM), for inactives: top-dose activity change, negative = inhibition, actives largely listed as inhibitors; actives 0.065% (n = 280,000); AID 1469;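 also: plate controls were bound peptide for no effect and peptide without receptor for full effect; nearly all actives have a fitted effect of over 50% in size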
Target sequence (P10828 whole entry, looked up): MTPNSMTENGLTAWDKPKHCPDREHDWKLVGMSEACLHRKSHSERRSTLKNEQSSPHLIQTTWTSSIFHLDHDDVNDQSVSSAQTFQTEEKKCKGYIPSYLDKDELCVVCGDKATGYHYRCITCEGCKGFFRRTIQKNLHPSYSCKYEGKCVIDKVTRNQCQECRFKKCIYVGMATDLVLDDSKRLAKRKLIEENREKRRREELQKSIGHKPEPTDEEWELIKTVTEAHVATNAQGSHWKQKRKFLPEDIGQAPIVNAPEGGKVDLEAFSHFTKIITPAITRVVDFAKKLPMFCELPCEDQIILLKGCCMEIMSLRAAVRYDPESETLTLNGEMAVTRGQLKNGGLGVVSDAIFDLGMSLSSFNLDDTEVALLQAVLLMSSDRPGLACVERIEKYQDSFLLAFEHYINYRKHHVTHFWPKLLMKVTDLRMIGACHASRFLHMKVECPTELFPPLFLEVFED
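Decrease in fluorescence polarization of 20 nM Texas Red SRC2 coactivator peptide flagged inhibition of its binding to 0.6 uM TRb LBD; 1 uM T3 included, incubation 5 hr, ex 555/em 632 nm.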
TexasRed fluor = Texas Red fluorescence interference in TRb-SRC2 counter-screen; TRb/SRC2 Texas Red total fluorescence interference; Potency, µM (highest dose often 106 µM), for inactives: at the top dose fluorescence change, negative = quenching; actives 0.29% (n = 280,000); active = well fitted curve in either direction with a large enough effect; inconclusive = small, poorly fitted or top-dose-only effect
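Human TRb ligand-binding domain at 0.6 uM with 20 nM Texas Red SRC2 peptide in Tris buffer containing 1 uM T3 and 5% DMSO, incubated with compound 5 h at ambient temperature. Total fluorescence (555/632 nm) calculated as parallel + 2 × perpendicular.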
An asterisk follows results filed as active; [ ] = dose if it differs, or a comment. Unless noted, calls follow the shape of the dose curve; as a rule, active = well fitted curve in the direction sought with a large enough effect; inconclusive = small, poorly fitted or top-dose-only effect, or another doubt; inactive = no such curve, though single readings can be large; an effect the other way counts as inactive or inconclusive. Unless noted, % is scaled to controls: 0 for no effect and ±100 for the full control effect; potency is read from the fitted curve at half-maximal effect.

Screening CC(=O)c1ccc(N2CCN(C(=O)Nc3ccc(F)cc3)CC2)cc1 returned Tau FP inhib -3%, Tau fluor cs 3%, GoLoco inh red 2%, Tau fibril ThT -11%, TRb SRC2 PPI -1% and TexasRed fluor 1%.
Screening Cc1cc2c(cc1C)CSC(c1ccc3ccccc3c1O)SC2 returned Tau FP inhib -2%, Tau fluor cs inconclusive, GoLoco inh red 13%, Tau fibril ThT -18%, TRb SRC2 PPI 3% and TexasRed fluor -3%.
For O=c1c2ccccc2c(C=Nc2ccccc2O)c(O)n1-c1nccs1 the results were Tau FP inhib inconclusive, Tau fluor cs -21%, GoLoco inh red 15%, Tau fibril ThT -14%, TRb SRC2 PPI -9% and TexasRed fluor -4%.
Cc1noc(NS(=O)(=O)c2ccc(NC(=O)Nc3ccc(Cl)c(Cl)c3)cc2)c1C was read as Tau FP inhib inconclusive, Tau fluor cs 11µM*[quencher], GoLoco inh red 18%, Tau fibril ThT inconclusive, TRb SRC2 PPI -7% and TexasRed fluor -11%.
For COc1cc(O)c(C(=O)c2ccccc2)cc1O the results were Tau FP inhib 14µM*, Tau fluor cs 13µM*[quencher], GoLoco inh red -31%, Tau fibril ThT 7.9µM*, TRb SRC2 PPI -7% and TexasRed fluor -4%.
CCNC(=O)c1ccc2nc(CCc3ccccc3)oc2c1 was read as Tau FP inhib -13%, Tau fluor cs -5%, Tau fibril ThT inconclusive, TRb SRC2 PPI 4% and TexasRed fluor 1%.
For O=C(Nc1ccccc1)Nc1cccc(C(F)(F)F)c1 the results were Tau FP inhib inconclusive, Tau fluor cs -30%, GoLoco inh red -19%, Tau fibril ThT 1%, TRb SRC2 PPI 0% and TexasRed fluor 1%.
`CN(/N=C/c1ccc([N+](=O)[O-])o1)c1ccccc1` gave Tau FP inhib -11%, Tau fluor cs inconclusive, GoLoco inh red 36%, Tau fibril ThT 7.1µM*, TRb SRC2 PPI -2% and TexasRed fluor -6%.
`CCn1c(C)[n+](Cc2ccccc2)c2ccc(C(=O)OC)cc21` gave Tau FP inhib 7%, Tau fluor cs 1%, GoLoco inh red 1.3µM*, Tau fibril ThT -1%, TRb SRC2 PPI 1% and TexasRed fluor -1%.
`Cc1ccc(O)c(N=Cc2ccc(C)s2)c1` gave Tau FP inhib inconclusive, Tau fluor cs inconclusive, GoLoco inh red -6%, Tau fibril ThT 22µM*, TRb SRC2 PPI -6% and TexasRed fluor -6%.
Screening CCCCCCCCCCCCCC(=O)OC returned TRb SRC2 PPI -4%[201 µM] and TexasRed fluor 2%[201 µM].
For COc1ccc(NC(=O)Nc2cccc([N+](=O)[O-])c2)cc1Cl the results were Tau FP inhib inconclusive, Tau fluor cs 14µM*[quencher], GoLoco inh red -2%, Tau fibril ThT 16µM*, TRb SRC2 PPI 21% and TexasRed fluor -8%.
For Nc1nc(Nc2ccccc2)nc(NCc2ccco2)c1[N+](=O)[O-] the results were Tau FP inhib inconclusive, Tau fluor cs 13µM*[quencher], GoLoco inh red -11%, Tau fibril ThT inconclusive, TRb SRC2 PPI -1% and TexasRed fluor -3%.
Screening CC[C@H](C)[C@H](NC(=O)CNC(=O)[C@H](CCCNC(=N)N)NC(=O)CNC(=O)[C@@H](NC(=O)[C@H](Cc1ccc(O)cc1)NC(=O)[C@H](Cc1c[nH]c2ccccc12)NC(=O)[C@H](C)NC(=O)[C@@H]1CCCN1C(=O)[C@H](CC(N)=O)NC(=O)[C@@H](NC(=O)[C@H](CC(=O)O)NC(=O)[C@@H]1CCCN1C(=O)[C@@H](N)[C@@H](C)O)[C@@H](C)CC)[C@@H](C)O)C(=O)N[C@@H](CCCNC(=N)N)C(=O)N1CCC[C@H]1C(=O)N[C@H](C(=O)NCC(=O)N[C@@H](CCCNC(=N)N)C(=O)N[C@@H](Cc1ccccc1)C(N)=O)C(C)C returned TRb SRC2 PPI -4% and TexasRed fluor -8%.
Screening Cc1ccc(C(C(=O)NCc2ccco2)N(Cc2ccco2)C(=O)CNC(=O)c2ccco2)cc1 (configuration not stated) returned Tau FP inhib inconclusive, Tau fluor cs -20%, Tau fibril ThT 7.1µM*, TRb SRC2 PPI -6% and TexasRed fluor -3%.
Screening COc1cc(/C=N/n2cc(-c3ccccc3)[nH]c2=S)cc(OC)c1O returned Tau FP inhib 12%, Tau fluor cs inconclusive, GoLoco inh red -5%, Tau fibril ThT 20µM*, TRb SRC2 PPI 5% and TexasRed fluor -19%.
O=C(CSc1ncc(S(=O)(=O)c2ccc(Cl)cc2)c(=O)[nH]1)Nc1cccc(C(F)(F)F)c1 was read as Tau FP inhib -2%, Tau fluor cs -13%, Tau fibril ThT -6%, TRb SRC2 PPI 5% and TexasRed fluor 0%.
`CC1=C(C)/C(=N\OS(=O)(=O)c2ccc(C)cc2)C=CC1=O` gave Tau FP inhib 16µM*, Tau fluor cs inconclusive, GoLoco inh red -6%, Tau fibril ThT 10µM*, TRb SRC2 PPI -1% and TexasRed fluor 1%.
For CCCc1[nH]nc2c1C(c1cccnc1)C(C#N)=C(N)O2 (configuration not stated) the results were Tau FP inhib inconclusive, Tau fluor cs inconclusive, Tau fibril ThT 18µM*, TRb SRC2 PPI 1% and TexasRed fluor 0%.
`Cc1ccccc1CSc1cn(CC(=O)N2CCCCC2)c2ccccc12` gave Tau FP inhib -5%, Tau fluor cs -26%, Tau fibril ThT inconclusive, TRb SRC2 PPI 0% and TexasRed fluor 0%.
For CCc1ccc(NC(=O)Cn2c(=O)n(-c3ccccc3)c(=O)c3ccc(C(=O)NCc4ccc5c(c4)OCO5)cc32)cc1 the results were Tau FP inhib inconclusive, Tau fluor cs -17%, Tau fibril ThT 12%, TRb SRC2 PPI 1% and TexasRed fluor -2%.
For COc1ccc(-c2csc(Nc3ncccc3C)n2)cc1OC the results were Tau FP inhib 12%, Tau fluor cs inconclusive, GoLoco inh red -11%, Tau fibril ThT 10µM*, TRb SRC2 PPI -1% and TexasRed fluor -8%.
For O=C1CC(/C=C/c2ccc([N+](=O)[O-])cc2)=Nc2ccccc2N1 the results were Tau FP inhib 6%, Tau fluor cs inconclusive, GoLoco inh red 9%, Tau fibril ThT 4µM*, TRb SRC2 PPI -7% and TexasRed fluor 0%.
Cc1ccc(C(=O)OCC(=O)c2c[nH]c3ccccc23)cc1 was read as Tau FP inhib 4%, Tau fluor cs -6%, GoLoco inh red 11%, Tau fibril ThT 1%, TRb SRC2 PPI -3% and TexasRed fluor 0%.
O=C(Nc1ccc(Cl)cc1)Nc1ccccc1NS(=O)(=O)c1cccs1 was read as Tau FP inhib inconclusive, Tau fluor cs 14µM*[quencher], GoLoco inh red 8%, Tau fibril ThT inconclusive, TRb SRC2 PPI 1% and TexasRed fluor 0%.

Screening results from PubChem BioAssay.
